Shown are actives, neighbours in structure and some others; about 3.3% of the full set was active somewhere.
PHOSPHO1 block: PHOSPHO1 (human) inhibition | 290,000 compounds, 1.1% hits | AID 1565 | Q8TCT1 | inhibition, % at 13.3 µM | recombinant PHOSPHO1, absorbance phosphatase assay; in the data active = inhibition above about 60%
Target sequence (Q8TCT1 whole entry, looked up): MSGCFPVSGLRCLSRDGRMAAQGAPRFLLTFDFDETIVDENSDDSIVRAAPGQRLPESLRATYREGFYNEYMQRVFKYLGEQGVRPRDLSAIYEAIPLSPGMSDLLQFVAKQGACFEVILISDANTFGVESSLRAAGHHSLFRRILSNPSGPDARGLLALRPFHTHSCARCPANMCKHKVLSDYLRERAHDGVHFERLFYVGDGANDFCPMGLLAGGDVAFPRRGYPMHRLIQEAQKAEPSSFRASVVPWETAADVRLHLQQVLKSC
TPT1 inh: C. albicans TPT1 enzyme inhibition. inhibition, % at 5 µM. 300,000 compounds, 0.81% hits. recombinant caTPT1, FP RNA substrate dephosphorylation. AID 1962;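 active = inhibition above the mean of all tested compounds plus 3 SD, set per screening campaign, cut at about 24% in these data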
Fh CTSL1 inh: cathepsin L1 inhibition, PFM18AAP counter-screen; 300,000 compounds, 0.49% hits; inhibition, % at 5.96 µM; recombinant F. hepatica cathepsin L1, Z-Leu-Arg-MCA fluorescence;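 active = inhibition above the mean of all tested compounds plus 3 SD, set per screening campaign, cut at about 17% in these data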
Rpn11 block: blocks the human proteasome subunit Rpn11; O00487; 360,000 compounds, 0.59% hits; inhibition, % at 20 µM; human 26S proteasome, Ub4-pepOG fluorescence polarization; 20S core pre-blocked with epoxomicin;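 active = inhibition at 20 µM, scaled to each plate's controls, above about 33%, limit read from the data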
HNF4A DNA FP: change in binding of human HNF4 alpha to DNA; activity change, % at 10 µM; HNF4a-FITC DNA binding, fluorescence polarization, 1 h; AID 1224865; 360,000 compounds, 0.3% hits; in the data active = activity change above about 30%, passing the limit was not always enough
CendR NRP1 mod: alters CendR peptide binding to human NRP-1 | O14786 | FAM-RPARPAR peptide binding to NRP-1, fluorescence polarization | inhibition, % at 25 µM | 360,000 compounds, 0.85% hits;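 active = inhibition or corrected inhibition above about 18%, plus a signal ratio from 0.5 to 1.5, limit read from the data, passing the limit was not always enough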
caTPT1 confirm: TPT1 (C. albicans) inhibition, confirmation; 2,400 compounds, 74% hits; recombinant caTPT1, fluorescence polarization, RNase T1 coupled; shares compounds with TPT1 inh; AID 2149; inhibition, % at 5 µM;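 active = inhibition above the primary screen limit, the mean inhibition of all tested compounds plus 3 SD, cut at about 25% in these data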
RNase T1 counter: counter-screen for TPT1 inhibitors: inhibitors of Aspergillus oryzae RNase T1; shares compounds with TPT1 inh; RNase T1 cleavage, fluorescence polarization, 1536-well; inhibition, % at 5 µM; 2,400 compounds, 83% hits; AID 2153;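 active = inhibition above the solvent-only control well mean plus 3 SD, limit set per screening run, cut at about 23% in these data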;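 note: inhibitors block cleavage so intact labeled substrate keeps polarization high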
Target sequence (P00651 whole entry, looked up): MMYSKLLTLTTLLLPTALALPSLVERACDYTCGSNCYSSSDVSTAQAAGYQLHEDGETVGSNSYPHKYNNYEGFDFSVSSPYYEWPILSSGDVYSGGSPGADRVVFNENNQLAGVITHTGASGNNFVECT
Large screens that a line does not name were inactive (follow-up assays come after a bar, where shown).

CN(C)S(=O)(=O)c1ccc(Cl)c(C(=O)OCC(=O)NC(=O)c2cccn2C)c1	TPT1 inh 125 | caTPT1 confirm inactive | RNase T1 counter inactive
Cc1noc(C)c1NC(=O)N(C)C[C@H]1OCc2cnnn2CCCC(=O)N([C@H](C)CO)C[C@@H]1C	none (no result: PHOSPHO1 block, TPT1 inh, Fh CTSL1 inh)
CCC1C/C(=C/c2ccco2)C(=O)/C(=C/c2ccco2)C1 (centres undefined)	TPT1 inh 68.0 (no result: Rpn11 block, HNF4A DNA FP, CendR NRP1 mod) | caTPT1 confirm 75.2 | RNase T1 counter 80.2
N#C/C(=C/c1ccc(N2CCOCC2)o1)C(=O)NC1CCCCC1	TPT1 inh 156.1 (not shown: Rpn11 block) | caTPT1 confirm 173.2 | RNase T1 counter 165.9
O=C(Cc1ccc(Cl)c(Cl)c1)Nc1cccc(S(=O)(=O)N2CCOCC2)c1	TPT1 inh 62 | caTPT1 confirm inactive | RNase T1 counter inactive
COc1ccccc1CN1CC(C(=O)NC2(c3ccccc3)CC2)CCC1=O (centres undefined)	none
CC(C)(C)NC(=O)COC(=O)c1ccccc1C(=O)c1ccccc1	none
O=C(O)c1cccc(S(=O)(=O)N2CCN(c3ccccn3)CC2)c1	none (no result: TPT1 inh, Fh CTSL1 inh)
C/C(=N/Nc1ccc([N+](=O)[O-])cc1)c1ccc(C)cc1C	TPT1 inh 26 | caTPT1 confirm 36 | RNase T1 counter 47
O=C1NC[C@H](CCCCN2C[C@H](Cc3ccccc3)N(CC3CCCCC3)C(=O)C2=O)N(CC2CCCCC2)C1=O	none (no result: PHOSPHO1 block, TPT1 inh, Fh CTSL1 inh, Rpn11 block)
Cc1ccc(/C=C/c2nc3ccccc3s2)s1	TPT1 inh 41.8 | caTPT1 confirm 42.6 | RNase T1 counter 53.8
Cc1ccc2c(c1)N/C(=C(\C=C(/Cl)[N+](=O)[O-])[N+](=O)[O-])N2	TPT1 inh 25 (no result: Rpn11 block, HNF4A DNA FP, CendR NRP1 mod) | caTPT1 confirm inactive | RNase T1 counter 33
CSCc1nc2sc(C(=O)Nc3nc(C)cs3)c(C)c2c(=O)[nH]1	TPT1 inh 33 (not shown: Rpn11 block) | caTPT1 confirm 39 | RNase T1 counter 51
COc1ccc(NC(=O)/C(C#N)=C\c2ccc(N3CCOCC3)o2)cc1	TPT1 inh active (not shown: Rpn11 block) | caTPT1 confirm 198.4 | RNase T1 counter 177.4
CCN(CC)CCCNc1nc(CN2CCOCC2)nc2sc3c(c12)CCC3	TPT1 inh 34.9 | caTPT1 confirm inactive | RNase T1 counter inactive
CCOC(=O)C1C(=O)C=C(c2ccc(C)cc2)CC1c1ccccc1 (centres undefined)	none
CCOc1ccc(N2C(=O)CC(N3CCN(c4ccccc4F)CC3)C2=O)cc1 (centres undefined)	none
C/C(=N\NC(=S)Nc1c(C)cccc1C)c1ccc(OC(F)F)cc1	none
CCCC(C(=O)NCc1ccco1)N(Cc1ccco1)C(=O)CNS(=O)(=O)c1ccccc1 (centres undefined)	none
CN(C)/C=C/C(=O)/C=C/c1cn(-c2ncc(C(F)(F)F)cc2Cl)c2ccccc12	TPT1 inh 31.6 | caTPT1 confirm inactive | RNase T1 counter inactive
N#C/C(=C/c1ccc(N2CCCCC2)o1)C(=O)Nc1ccc(Cl)cc1	TPT1 inh 186.8 (not shown: Rpn11 block) | caTPT1 confirm 191.5 | RNase T1 counter 173.8
CNC(=O)/C(C#N)=C/c1c(N2CCCCCC2)nc2ccccn2c1=O	TPT1 inh 36.0 | caTPT1 confirm 51.4 | RNase T1 counter 60.2
O=C(CSc1nnc(CN2CCOCC2)n1-c1ccc(Cl)cc1)N1CCc2ccccc21	none (no result: PHOSPHO1 block)
CN(C)c1ccc(/C=C(\NC(=O)c2ccccc2)C(=O)NCCN2CCOCC2)cc1	TPT1 inh 28 | caTPT1 confirm inactive | RNase T1 counter 23
O=C1c2ccccc2NC(c2ccccc2F)N1NS(=O)(=O)c1ccccc1 (centres undefined)	none
CCN1CCc2c(sc(NC(=S)NC(=O)c3ccco3)c2C(N)=O)C1	TPT1 inh 33.5 | caTPT1 confirm 32.0 | RNase T1 counter 41.6
CCC(OC(=O)c1ccco1)C(=O)NCc1ccc(OC)cc1 (centres undefined)	none
CCOc1cc2[nH]c(=S)n(CCN3CCCCC3CC)c(=O)c2cc1OCC (centres undefined)	none
C=CCn1c(C)c(C(C)=O)c(N2CCN(c3ccccc3)CC2)nc1=S	none
Cc1ccc2c(c1)C1(C(=O)N2C)N2CC3(C)CN1CC(C)(C2)C3=O (centres undefined)	TPT1 inh 64 | caTPT1 confirm inactive | RNase T1 counter inactive
COc1cc(OC)cc(C(=O)NC(=S)N2CCCCCC2)c1	TPT1 inh 43.3 | caTPT1 confirm inactive | RNase T1 counter inactive
O=c1oc2c(O)c(O)cc3c(=O)oc4c(O)c(O)cc1c4c23	TPT1 inh 81.5 | caTPT1 confirm 91.8 | RNase T1 counter inactive
COCCNc1nc(-c2cc(C)n(CCc3ccc(OC)cc3)c2C)cs1	TPT1 inh 48 | caTPT1 confirm inactive | RNase T1 counter inactive
COC(=O)c1ccc(N2CCN(C)CC2)c(NC(=O)c2sc3ccccc3c2Cl)c1	none (no result: PHOSPHO1 block)
CC(=O)Nc1n[nH]c(S(=O)(=O)Cc2ccc(Cl)cc2Cl)n1	none
O=C(/C=C/N1CCOCC1)c1cc2ccccc2o1	TPT1 inh 25.5 | caTPT1 confirm inactive | RNase T1 counter inactive
COc1cc(OC)c(OC)cc1/C=C/C(=O)c1ccc(NS(=O)(=O)c2ccc(C)cc2)cc1	TPT1 inh 78.3 (not shown: Rpn11 block) | caTPT1 confirm 85.8 | RNase T1 counter 95.1
CCOC(=O)CSC1=C(C#N)C(c2ccccc2F)C(C(C)=O)=C(C)N1 (centres undefined)	none
CCO[C@H]1OC(C(=O)Nc2ccccc2)=C[C@@H](c2coc3ccccc3c2=O)[C@@H]1CCCO	none
COc1ccc(/C=C2\SC(=S)N(CCCC(=O)Nc3ccccn3)C2=O)cc1OC	TPT1 inh 32 | caTPT1 confirm 53 | RNase T1 counter 64
CNc1ccc(Br)cc(C(=O)/C=C/c2ccc(OC)cc2OC)c1=O	TPT1 inh 53.5 | caTPT1 confirm 75.7 | RNase T1 counter 83.7
O=C(COC(=O)C1=COCCO1)Nc1ccccc1	none
Cc1nnc(N/N=C/c2ccco2)n1N	TPT1 inh 70 | caTPT1 confirm inactive | RNase T1 counter inactive
C#CC(C)(CC)NC(=O)Cn1nnc(-c2cccc(C(F)(F)F)c2)n1 (centres undefined)	none
CNc1ccc(Br)cc(C(=O)/C=C/c2cccc(OC)c2)c1=O	TPT1 inh 42.3 | caTPT1 confirm 60.9 | RNase T1 counter 73.8
Nc1nn(-c2cccc(F)n2)cc1-c1ccc(Cl)cc1	none (no result: TPT1 inh, Fh CTSL1 inh)
COc1ccc(CNC(=O)CN(c2cccc(OC)c2)S(C)(=O)=O)cc1	TPT1 inh 75.8 | caTPT1 confirm inactive | RNase T1 counter inactive

Compound activity deposited in PubChem BioAssay by several laboratories.
